Measured values reported in the supplement of paper PMC10849652.
Targets with a hit are over-represented here; the source holds about 8,800 in all. About 0.5% of all pairs of compound and target were hits. Values without a mark were called inactive.

Assays:
Test in all cases: log2 fold change, soluble protein after heating vs DMSO (PISA); higher = thermal stabilisation; K562 lysate, 10 uM; active = over 0.2 and 3.5 SD of the protein, either way, in both replicates (recomputed)
[1] = compound: CN1CC[C@H](c2c(O)cc(O)c3c(=O)cc(-c4ccccc4Cl)oc23)[C@H](O)C1 [alvocidib]
Procedure, shortened: (§1)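 To prepare the extract, K562 pellets were dounce-homogenised in PBS pH 7.4 with 1 mM MgCl2, giving crude material at 1 mg/mL protein. This was treated with 10 μM compound for 30 min, then heated in aliquots for 3 min over 48°C-58°C before pooling and addition of NP-40 to 0.5% at 4°C. Centrifugation at 21,000xg for 90 min left soluble protein in the supernatant, which TMTpro 16plex LC-MS/MS quantified with equalised channel sums. Results are log-two fold changes in thermal stability compared with solvent controls, from duplicates.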

[2] = compound: CN1CCc2c(c3ccccc3n2Cc2ccc(C(=O)NO)cc2)C1 [Tubastatin A]
Procedure, shortened: as §1

[3] = compound: CNC(=O)C1=CC=CC=C1NC2=NC(=NC=C2Cl)NC3=C(C=C(C=C3)N4CCOCC4)OC
Procedure, shortened: as §1

[4] = compound: CNC(=O)c1ccc(Nc2ncc(C(F)(F)F)c(NCc3nccnc3N(C)S(C)(=O)=O)n2)cc1 [defactinib]
Procedure, shortened: as §1

[5] = compound: CNc1nc(-c2ccc3c(N)n[nH]c3c2)cc(N2C[C@@H](C(=O)NC3CCCCC3)CC[C@H]2C)n1
Procedure, shortened: as §1

[6] = compound: COC(=O)N[C@@H](C)CNc1nccc(-c2cn(C(C)C)nc2-c2cc(Cl)cc(NS(C)(=O)=O)c2F)n1 [encorafenib]
Procedure, shortened: as §1

[7] = compound: COC(=O)[C@H](CCSC)NC(=O)C1=C(C=C(C=C1)NC[C@H](CS)N)C2=CC=CC=C2
Procedure, shortened: as §1

[8] = compound: COc1cc(Nc2ncc3c(n2)-c2ccc(Cl)cc2C(c2c(F)cccc2OC)=NC3)ccc1C(=O)O [alisertib]
Procedure, shortened: as §1

[9] = compound: COc1cc2nc(-c3cc(F)ccc3O)nc(N[C@@H]3CNC[C@H]3C(C)(C)O)c2cc1OC
Procedure, shortened: as §1

[10] = compound: COc1cc2ncnc(Nc3ccc(F)c(Cl)c3)c2cc1OCCCN1CCOCC1 [gefitinib]
Procedure, shortened: as §1

[11] = compound: CS(=O)(=O)CCNCc1ccc(-c2ccc3ncnc(Nc4ccc(OCc5cccc(F)c5)c(Cl)c4)c3c2)o1 [lapatinib]
Procedure, shortened: as §1

[12] = compound: CS(=O)(=O)N1CCN(Cc2cc3nc(-c4cccc5[nH]ncc45)nc(N4CCOCC4)c3s2)CC1 [pictilisib]
Procedure, shortened: as §1

[13] = compound: C[C@@H](Oc1cc(-c2cnn(C3CCNCC3)c2)cnc1N)c1c(Cl)ccc(F)c1Cl [crizotinib]
Procedure, shortened: as §1

[14] = compound: C[C@H](C1=CC=C(C=C1)C(=O)NC2=C3C=CNC3=NC=C2)N
Procedure, shortened: as §1

[15] = compound: C[C@H](Nc1ncnc2nc[nH]c12)c1cc2cccc(Cl)c2c(=O)n1-c1ccccc1 [duvelisib]
Procedure, shortened: as §1

[16] = compound: Cc1cc(Nc2cc(CN3CCOCC3)c3nc(C)c(Cc4ccc(Cl)cc4F)n3n2)n[nH]1 [gandotinib]
Procedure, shortened: as §1

[17] = compound: Cc1cc(Nc2cc(N3CCN(C)CC3)nc(Sc3ccc(NC(=O)C4CC4)cc3)n2)n[nH]1 [tozasertib]
Procedure, shortened: as §1

[18] = compound: Cc1ccc(-n2nc(C(C)(C)C)cc2NC(=O)Nc2ccc(OCCN3CCOCC3)c3ccccc23)cc1 [doramapimod]
Procedure, shortened: as §1

[19] = compound: Cc1ccc(NC(=O)c2ccc(CN3CC[C@H](N(C)C)C3)c(C(F)(F)F)c2)cc1Nc1nccc(-c2cncnc2)n1 [bafetinib]
Procedure, shortened: as §1

[20] = compound: Cc1cccc(CC(=O)N2CCc3c2ccc(-c2cn(C)c4ncnc(N)c24)c3F)n1
Procedure, shortened: as §1

Chain of UniProt Q2VIQ3 (Q2VIQ3 whole entry, looked up): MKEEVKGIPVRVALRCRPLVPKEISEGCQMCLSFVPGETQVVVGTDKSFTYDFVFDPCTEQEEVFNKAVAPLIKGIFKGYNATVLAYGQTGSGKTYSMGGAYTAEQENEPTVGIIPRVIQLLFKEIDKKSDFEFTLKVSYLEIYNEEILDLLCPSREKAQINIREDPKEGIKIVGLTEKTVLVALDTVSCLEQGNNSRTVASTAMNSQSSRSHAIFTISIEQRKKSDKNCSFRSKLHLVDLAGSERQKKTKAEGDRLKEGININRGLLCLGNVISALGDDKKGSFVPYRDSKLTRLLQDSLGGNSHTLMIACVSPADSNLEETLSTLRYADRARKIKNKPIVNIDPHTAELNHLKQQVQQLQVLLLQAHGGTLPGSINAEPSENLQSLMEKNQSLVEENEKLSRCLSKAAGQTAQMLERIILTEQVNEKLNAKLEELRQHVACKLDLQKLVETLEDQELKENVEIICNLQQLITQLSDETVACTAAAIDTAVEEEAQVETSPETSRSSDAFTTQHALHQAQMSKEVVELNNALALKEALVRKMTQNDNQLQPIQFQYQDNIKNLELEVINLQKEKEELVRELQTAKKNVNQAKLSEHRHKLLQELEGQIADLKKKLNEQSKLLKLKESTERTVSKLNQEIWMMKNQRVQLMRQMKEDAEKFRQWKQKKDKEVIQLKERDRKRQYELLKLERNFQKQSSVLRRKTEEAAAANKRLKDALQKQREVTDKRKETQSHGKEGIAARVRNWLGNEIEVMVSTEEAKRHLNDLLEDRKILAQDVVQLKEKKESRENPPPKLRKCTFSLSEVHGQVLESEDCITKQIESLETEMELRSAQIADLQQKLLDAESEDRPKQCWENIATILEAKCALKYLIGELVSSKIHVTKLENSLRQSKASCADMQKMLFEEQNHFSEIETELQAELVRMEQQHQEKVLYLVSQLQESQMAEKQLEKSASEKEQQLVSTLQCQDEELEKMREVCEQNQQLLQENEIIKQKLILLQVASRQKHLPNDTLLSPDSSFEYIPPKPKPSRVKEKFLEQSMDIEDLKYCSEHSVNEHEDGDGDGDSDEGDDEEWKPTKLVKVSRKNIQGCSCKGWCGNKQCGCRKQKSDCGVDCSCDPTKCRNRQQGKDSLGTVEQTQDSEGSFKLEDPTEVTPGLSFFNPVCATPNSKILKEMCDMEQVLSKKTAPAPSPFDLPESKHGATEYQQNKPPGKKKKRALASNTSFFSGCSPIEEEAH
Chain of UniProt Q96RQ3 (Q96RQ3 whole entry, looked up): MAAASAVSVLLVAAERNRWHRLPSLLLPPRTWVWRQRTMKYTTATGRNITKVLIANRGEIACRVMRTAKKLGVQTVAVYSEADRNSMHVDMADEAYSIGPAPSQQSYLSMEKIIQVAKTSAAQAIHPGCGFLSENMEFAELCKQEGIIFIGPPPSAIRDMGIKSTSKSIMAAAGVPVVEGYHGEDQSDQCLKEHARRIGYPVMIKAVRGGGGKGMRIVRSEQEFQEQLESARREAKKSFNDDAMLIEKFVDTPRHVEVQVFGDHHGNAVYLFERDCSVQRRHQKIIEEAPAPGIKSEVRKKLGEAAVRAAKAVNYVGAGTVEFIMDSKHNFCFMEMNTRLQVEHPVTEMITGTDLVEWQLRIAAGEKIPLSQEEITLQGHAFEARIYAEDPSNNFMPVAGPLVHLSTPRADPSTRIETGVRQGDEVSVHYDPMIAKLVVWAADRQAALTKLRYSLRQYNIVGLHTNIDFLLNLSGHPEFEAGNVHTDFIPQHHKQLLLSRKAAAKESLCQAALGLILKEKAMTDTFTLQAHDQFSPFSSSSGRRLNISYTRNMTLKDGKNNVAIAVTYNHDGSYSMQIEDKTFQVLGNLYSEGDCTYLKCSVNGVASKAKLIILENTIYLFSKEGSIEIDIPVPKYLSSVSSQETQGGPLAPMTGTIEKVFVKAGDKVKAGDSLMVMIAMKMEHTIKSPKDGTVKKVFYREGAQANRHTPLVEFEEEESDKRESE
Chain of UniProt Q9NZB8 (Q9NZB8 whole entry, looked up): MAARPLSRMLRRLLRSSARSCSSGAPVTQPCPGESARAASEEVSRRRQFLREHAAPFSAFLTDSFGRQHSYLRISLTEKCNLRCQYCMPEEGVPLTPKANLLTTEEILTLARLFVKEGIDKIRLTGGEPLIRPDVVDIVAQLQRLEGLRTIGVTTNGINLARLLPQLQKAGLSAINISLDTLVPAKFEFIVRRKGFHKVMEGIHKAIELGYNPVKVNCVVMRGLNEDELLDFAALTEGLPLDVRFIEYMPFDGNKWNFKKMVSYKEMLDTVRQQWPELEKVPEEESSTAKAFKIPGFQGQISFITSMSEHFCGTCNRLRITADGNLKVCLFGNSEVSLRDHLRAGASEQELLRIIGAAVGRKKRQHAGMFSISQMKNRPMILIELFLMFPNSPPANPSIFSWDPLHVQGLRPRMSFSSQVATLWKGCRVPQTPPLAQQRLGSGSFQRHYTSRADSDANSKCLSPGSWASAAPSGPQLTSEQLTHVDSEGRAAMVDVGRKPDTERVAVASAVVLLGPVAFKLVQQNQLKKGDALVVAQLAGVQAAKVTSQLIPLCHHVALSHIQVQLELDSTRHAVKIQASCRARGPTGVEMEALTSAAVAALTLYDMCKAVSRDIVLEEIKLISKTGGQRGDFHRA
Chain of UniProt Q8IWC1 (Q8IWC1 whole entry, looked up): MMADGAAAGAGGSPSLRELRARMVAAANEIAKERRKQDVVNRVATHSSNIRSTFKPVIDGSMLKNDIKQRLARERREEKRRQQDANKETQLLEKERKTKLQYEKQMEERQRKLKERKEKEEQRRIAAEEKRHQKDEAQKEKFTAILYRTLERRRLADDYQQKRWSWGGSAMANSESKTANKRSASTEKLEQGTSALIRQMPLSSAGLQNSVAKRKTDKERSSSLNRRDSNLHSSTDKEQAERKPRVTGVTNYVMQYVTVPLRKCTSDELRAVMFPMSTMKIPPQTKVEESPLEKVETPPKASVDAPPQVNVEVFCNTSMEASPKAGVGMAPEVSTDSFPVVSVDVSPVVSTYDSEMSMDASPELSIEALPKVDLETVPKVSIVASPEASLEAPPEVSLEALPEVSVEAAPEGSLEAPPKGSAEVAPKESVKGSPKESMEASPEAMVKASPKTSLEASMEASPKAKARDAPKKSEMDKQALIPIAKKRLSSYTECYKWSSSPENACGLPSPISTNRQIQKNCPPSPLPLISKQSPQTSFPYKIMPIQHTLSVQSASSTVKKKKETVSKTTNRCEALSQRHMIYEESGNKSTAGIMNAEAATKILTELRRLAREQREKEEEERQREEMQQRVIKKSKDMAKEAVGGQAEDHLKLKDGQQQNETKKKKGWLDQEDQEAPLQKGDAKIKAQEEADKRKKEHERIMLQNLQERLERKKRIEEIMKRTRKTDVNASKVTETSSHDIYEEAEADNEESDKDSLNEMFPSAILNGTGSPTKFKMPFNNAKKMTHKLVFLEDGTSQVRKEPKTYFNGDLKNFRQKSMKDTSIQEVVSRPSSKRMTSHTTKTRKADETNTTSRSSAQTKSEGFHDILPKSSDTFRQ
Chain of UniProt Q15334 (Q15334 whole entry, looked up): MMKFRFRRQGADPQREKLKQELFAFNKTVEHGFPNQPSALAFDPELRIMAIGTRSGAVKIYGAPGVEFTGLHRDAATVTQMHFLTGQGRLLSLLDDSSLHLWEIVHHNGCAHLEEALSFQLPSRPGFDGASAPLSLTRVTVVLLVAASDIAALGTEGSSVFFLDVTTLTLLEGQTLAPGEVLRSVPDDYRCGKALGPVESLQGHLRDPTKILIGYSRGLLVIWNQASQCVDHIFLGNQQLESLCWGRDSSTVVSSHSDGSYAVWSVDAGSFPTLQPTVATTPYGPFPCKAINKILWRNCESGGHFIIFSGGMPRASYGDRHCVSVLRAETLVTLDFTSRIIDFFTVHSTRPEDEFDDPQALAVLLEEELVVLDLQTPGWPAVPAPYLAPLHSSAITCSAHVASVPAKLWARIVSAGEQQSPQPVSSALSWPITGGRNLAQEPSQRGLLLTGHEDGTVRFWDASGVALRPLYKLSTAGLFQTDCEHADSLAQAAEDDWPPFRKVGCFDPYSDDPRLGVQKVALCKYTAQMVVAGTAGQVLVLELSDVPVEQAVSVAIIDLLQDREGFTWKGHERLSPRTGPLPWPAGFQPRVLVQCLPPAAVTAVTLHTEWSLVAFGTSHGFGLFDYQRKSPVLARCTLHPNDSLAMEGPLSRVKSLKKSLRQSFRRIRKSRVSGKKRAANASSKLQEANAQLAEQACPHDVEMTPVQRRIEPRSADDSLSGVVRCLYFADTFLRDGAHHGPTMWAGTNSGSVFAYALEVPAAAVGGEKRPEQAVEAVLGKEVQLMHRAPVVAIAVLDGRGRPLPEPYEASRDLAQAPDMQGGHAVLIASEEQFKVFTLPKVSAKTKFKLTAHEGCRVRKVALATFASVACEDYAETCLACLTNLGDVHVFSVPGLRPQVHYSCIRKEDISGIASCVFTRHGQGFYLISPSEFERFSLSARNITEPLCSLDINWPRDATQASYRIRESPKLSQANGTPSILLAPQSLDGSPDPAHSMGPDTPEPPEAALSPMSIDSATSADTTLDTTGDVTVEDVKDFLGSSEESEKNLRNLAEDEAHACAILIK
Chain of UniProt P48059 (P48059 whole entry, looked up): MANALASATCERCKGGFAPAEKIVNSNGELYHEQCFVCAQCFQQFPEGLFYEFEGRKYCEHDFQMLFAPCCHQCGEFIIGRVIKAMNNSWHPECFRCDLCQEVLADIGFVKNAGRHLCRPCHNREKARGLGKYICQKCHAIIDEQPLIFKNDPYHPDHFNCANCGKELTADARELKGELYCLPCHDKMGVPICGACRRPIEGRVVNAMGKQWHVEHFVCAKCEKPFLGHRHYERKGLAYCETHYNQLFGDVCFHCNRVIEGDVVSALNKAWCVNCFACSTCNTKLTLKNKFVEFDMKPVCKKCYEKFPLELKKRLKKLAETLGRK
Chain of UniProt O14880 (O14880 whole entry, looked up): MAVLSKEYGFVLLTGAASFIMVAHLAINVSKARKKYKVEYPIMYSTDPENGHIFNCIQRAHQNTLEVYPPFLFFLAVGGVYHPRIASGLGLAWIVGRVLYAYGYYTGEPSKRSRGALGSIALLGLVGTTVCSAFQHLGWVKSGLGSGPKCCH

| Target | log2 fold change [1] | log2 fold change [2] | log2 fold change [3] | log2 fold change [4] | log2 fold change [5] | log2 fold change [6] | log2 fold change [7] | log2 fold change [8] | log2 fold change [9] | log2 fold change [10] | log2 fold change [11] | log2 fold change [12] | log2 fold change [13] | log2 fold change [14] | log2 fold change [15] | log2 fold change [16] | log2 fold change [17] | log2 fold change [18] | log2 fold change [19] | log2 fold change [20] |
| --- | --- | --- | --- | --- | --- | --- | --- | --- | --- | --- | --- | --- | --- | --- | --- | --- | --- | --- | --- | --- |
| LLGL1 (UniProt Q15334) | 0.026 | -0.105 | 0.032 | -0.013 | -0.034 | 0.052 | 0.108 | -0.032 | 0.121 | -0.065 | -0.005 | -0.058 | -0.025 | 0.263 (active) | 0.096 | -0.011 | 0.054 | 0.006 | -0.104 | -0.019 |
| KLC4 isoform 3 (UniProt Q9NSK0) | -0.01 | -0.091 | -0.008 | 0.014 | -0.084 | 0.014 | 0.007 | 0.014 | 0.014 | -0.028 | -0.002 | -0.053 | -0.027 | 0.019 | 0.029 | -0.074 | -0.021 | 0.034 | -0.018 | 0.001 |
| MARK3 (UniProt P27448) | -0.071 | -0.119 | -0.188 | -0.158 | 0.113 | 0.038 | 0.129 | 0.006 | 0.003 | -0.02 | 0.007 | -0.061 | -0.206 | 0.043 | 0.011 | -0.089 | -0.143 | -0.081 | -0.088 | 0.049 |
| MRPL15 (UniProt Q9P015) | -0.122 | 0.022 | -0.014 | -0.011 | 0.088 | 0.053 | -0.013 | 0.006 | -0.014 | -0.027 | -0.021 | 0.036 | -0.045 | -0.421 (active) | -0.013 | 0.134 | 0 | 0.079 | -0.063 | 0.241 |
| LTN1 isoform 3 (UniProt O94822) | 0.016 | -0.259 | -0.014 | -0.009 | -0.063 | 0.034 | -0.072 | 0.017 | 0.035 | -0.021 | 0.086 | -0.017 | -0.046 | 0.027 | -0.029 | -0.18 | 0.003 | 0.009 | -0.071 | 0.007 |
| MRPL46 (UniProt Q9H2W6) | 0.125 | -0.097 | 0.28 | 0.051 | 0.058 | -0.032 | 0 | 0.02 | -0.045 | 0.041 | 0.019 | 0.096 | -0.011 | 0.452 (active) | 0.033 | -0.09 | 0.008 | 0.024 | 0.034 | -0.073 |
| KIF4B (UniProt Q2VIQ3) | -0.01 | -0.207 (active) | 0.024 | 0.008 | -0.039 | 0.034 | 0.146 | -0.018 | -0.006 | -0.018 | 0.03 | -0.001 | -0.02 | 0.029 | -0.023 | -0.051 | -0.033 | 0.015 | -0.04 | 0.035 |
| LIMS1 isoform 3 (UniProt P48059) | -0.014 | 0.034 | 0.017 | 0.048 | 0.02 | 0.004 | -0.118 | 0.011 | -0.003 | -0.097 | 0.002 | -0.019 | 0.103 | -0.045 | -0.023 | 0.008 | -0.02 | -0.068 | -0.035 | 0.038 |
| LSM8 (UniProt O95777) | -0.012 | 0.018 | 0.007 | 0.048 | -0.028 | 0.032 | -0.076 | -0.026 | 0.005 | 0.046 | -0.005 | -0.067 | 0.02 | -0.028 | 0.002 | 0.007 | 0.037 | 0.016 | 0.176 | 0.026 |
| KSR1 (UniProt Q8IVT5) | 0.214 | -0.086 | -0.042 | -0.045 | -0.038 | 0.075 | 0.257 | 0.028 | 0.115 | -0.016 | -0.107 | 0.064 | -0.015 | 0.006 | -0.026 | -0.087 | 0.017 | -0.065 | -0.038 | -0.156 |
| MED16 (UniProt Q9Y2X0) | 0.01 | -0.093 | 0.02 | -0.014 | 0.004 | -0.011 | 0.038 | -0.015 | -0.004 | 0.019 | -0.014 | -0.154 | 0.03 | 0.167 | -0.027 | -0.261 (active) | 0.012 | 0.021 | 0.051 | -0.065 |
| LYAR (UniProt Q9NX58) | 0.072 | 0.018 | 0.006 | 0.014 | -0.002 | -0.005 | 0.021 | 0.005 | -0.001 | -0.043 | 0 | 0.025 | 0.005 | 0.269 (active) | 0.017 | -0.119 | -0.025 | -0.017 | -0.008 | -0.099 |
| MGST3 (UniProt O14880) | 0.071 | 0.043 | 0.054 | 0 | 0.029 | -0.04 | 0.052 | 0.026 | -0.005 | -0.038 | 0.01 | -0.017 | 0.004 | 0.23 | -0.02 | -0.078 | -0.035 | -0.025 | -0.048 | -0.087 |
| MAP7D3 (UniProt Q8IWC1) | -0.063 | 0.015 | 0.037 | -0.379 (active) | -0.011 | 0.223 | 0.013 | 0.01 | -0.02 | 0.017 | 0.033 | 0.01 | -0.006 | -0.055 | -0.068 | 0.021 | 0.066 | 0.065 | -0.128 | 0.06 |
| MCCC1 (UniProt Q96RQ3) | 0.063 | -0.036 | 0.003 | -0.002 | -0.025 | 0.012 | -0.057 | 0 | 0.001 | 0.017 | -0.022 | -0.038 | -0.004 | 0.106 | 0.017 | -0.14 | -0.019 | 0.003 | -0.048 | -0.093 |
| MOCS1 isoform 8 (UniProt Q9NZB8) | -0.108 | -0.008 | 0.002 | 0.113 | -0.105 | 0.039 | -0.055 | -0.099 | 0.003 | 0.395 (active) | -0.022 | -0.003 | -0.046 | -0.078 | 0 | 0.012 | 0.11 | 0.018 | -0.032 | 0.04 |
